Compound activity deposited in PubChem BioAssay by National Center for Advancing Translational Sciences (NCATS).
Shiga toxin inh: Shiga toxin inhibition; 290,000 compounds, 9.2% hits; inhibition, % at 38.7 µM; Vero cells, Shiga toxin protein synthesis inhibition reporter; in the data active = inhibition mostly above about 28%, no sharp cut-off; inactive = mostly below about 43%
LmPK inhibitor: inhibitors of Leishmania mexicana pyruvate kinase; 290,000 compounds, 0.37% hits; Potency, µM (doses to about 57.5 µM), most hits filed as inhibitors; Q27686; purified LmPK, Kinase-Glo ATP luminescence, 1 h
Target sequence (Q27686 whole entry, looked up): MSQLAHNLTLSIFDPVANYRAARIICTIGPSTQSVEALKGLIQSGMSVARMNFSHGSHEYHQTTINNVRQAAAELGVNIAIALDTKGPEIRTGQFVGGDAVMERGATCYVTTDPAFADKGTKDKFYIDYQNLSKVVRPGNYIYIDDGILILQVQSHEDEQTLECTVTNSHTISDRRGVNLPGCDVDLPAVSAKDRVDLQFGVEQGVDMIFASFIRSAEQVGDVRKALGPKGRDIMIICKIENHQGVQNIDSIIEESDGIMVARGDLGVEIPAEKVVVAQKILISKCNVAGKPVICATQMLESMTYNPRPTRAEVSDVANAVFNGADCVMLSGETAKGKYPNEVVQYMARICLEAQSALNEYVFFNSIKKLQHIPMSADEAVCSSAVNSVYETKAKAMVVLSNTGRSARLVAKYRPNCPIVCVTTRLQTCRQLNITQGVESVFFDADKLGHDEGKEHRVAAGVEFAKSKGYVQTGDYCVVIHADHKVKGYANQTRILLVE
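Purified LmPK (0.1 nM) with 0.5 mM PEP and 0.1 mM ADP in imidazole buffer pH 7.2 with MgCl2/KCl, 1 h at room temperature. ATP formed was read by luciferase luminescence and normalized to no-enzyme and uninhibited controls.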
RE007 growth inh: less growth of the S. pombe RE007 Vpr strain; Potency, µM (top dose mostly 92.2 µM), most hits filed as inhibitors; S. pombe RE007 Vpr strain, BacTiter-Glo ATP luminescence, 24 h; AID 651644; 360,000 compounds, 0.21% hits; active = well fitted falling curve with a large enough effect; inconclusive = small, poorly fitted or top-dose-only effect; inactive = no such curve, though single readings can be large or run the other way; also: nearly all actives have a fitted effect of over 50% in size
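Fission yeast RE007 carrying one integrated HIV-1 vpr copy, seeded at OD 0.01 in PMG+AL medium with 23 nL pinned compound. Grown 24 h at 30 degrees; viability read by BacTiter-Glo luminescence after 5 min.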
FBPA Giardia inh: inhibitors of Giardia lamblia fructose-1,6-bisphosphate aldolase. A8B2U2. purified Giardia FBPA. Potency, µM (doses to about 59.6 µM), most hits filed as inhibitors. 290,000 compounds, 0.71% hits. AID 2451; also: nearly all actives have a fitted effect of over 55% in size
Target sequence (A8B2U2 whole entry, looked up): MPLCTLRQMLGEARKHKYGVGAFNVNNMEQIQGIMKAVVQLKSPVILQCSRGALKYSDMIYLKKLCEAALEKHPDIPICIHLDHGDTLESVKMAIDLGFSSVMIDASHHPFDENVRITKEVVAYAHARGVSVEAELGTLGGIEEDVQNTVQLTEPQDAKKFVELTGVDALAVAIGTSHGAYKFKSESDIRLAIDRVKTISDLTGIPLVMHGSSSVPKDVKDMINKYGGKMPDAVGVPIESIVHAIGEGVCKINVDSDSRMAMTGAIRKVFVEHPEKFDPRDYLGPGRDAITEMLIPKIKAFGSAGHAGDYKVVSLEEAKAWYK
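40 nM FBPA preincubated 10 min at RT with compound (up to 57.5 uM final), then substrate plus GAPDH/TPI/NAD/arsenate coupling and diaphorase/resazurin added. Fluorescence read after 20 min at RT, 525/598 nm.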
CHX counter: affects cycloheximide protein synthesis inhibition readout, counter-screen. cell reporter, cycloheximide protein synthesis inhibition counterscreen. max response, %. 300,000 compounds, 12% hits. AID 2314; in the data active = max response mostly above about 13%, no sharp cut-off; inactive = mostly below about 14%; also: read at 38.3 µM for the half of the compounds with a filed dose
TbPYK inhibitor: T. brucei pyruvate kinase inhibition | TbPYK enzyme, Kinase-Glo Plus ATP luminescence, 45 min | Potency, µM (highest dose often 76.8 µM), most hits filed as inhibitors | 410,000 compounds, 0.12% hits | AID 624173; also: nearly all actives have a fitted effect of over 50% in size
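Assay buffer: 50 mM TEA pH 7.2, 100 mM KCl, 10 mM MgCl2, 0.05% BSA, 0.01% Tween-20. Pyruvate kinase from T. brucei plus substrate met compound, then ADP (130 uM final). Luminescence was read post 45 min RT.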
Of the large screens only hits and unclear results are named; the others gave an inactive call. This is one part of a sample in which hits are shown more often than they occur. Unless noted, calls follow the shape of the dose curve; as a rule, active = well fitted curve in the direction sought with a large enough effect; inconclusive = small, poorly fitted or top-dose-only effect, or another doubt; inactive = no such curve, though single readings can be large; an effect the other way counts as inactive or inconclusive.

O=C(Nc1cccc(O)c1)c1ccc(NC(=O)C2CCCO2)cc1 (centres undefined)	Shiga toxin inh 110.0, CHX counter 47.4
COc1ccc(-c2cc(C(=O)NN)n(-c3ccccc3)n2)cc1	Shiga toxin inh 78, CHX counter 25
COc1ccc(CN2CN(S(=O)(=O)c3ccccc3)c3nc4ccccc4nc32)cc1	Shiga toxin inh 112, CHX counter 33
O=S(=O)(NCc1csc(-c2cccs2)n1)c1ccc(Cl)cc1	none
O=C(NCCN1CCOCC1)Nc1ccc(Cl)cc1	CHX counter 13
CCN(CC)c1ccc(N2C(=O)/C(=C\c3cccs3)SC2=S)cc1	none
CN1C[C@@H]2[C@@H]3C(=O)N(C)C(=O)[C@@H]3[C@](Cc3ccccc3)(C1=O)N2C(=O)c1ccccc1	none (no result: Shiga toxin inh, LmPK inhibitor, FBPA Giardia inh, CHX counter)
CN(c1ccccc1)S(=O)(=O)c1cccc(NC(=O)CCNC(=O)c2ccc([N+](=O)[O-])cc2)c1	none (no result: Shiga toxin inh, LmPK inhibitor, FBPA Giardia inh, CHX counter)
COc1ccc(NCc2nc3ccccc3n2C)cc1	Shiga toxin inh 66, CHX counter 35
CN(C)Cc1ccccc1-c1nccc(NCc2cccs2)n1	none (no result: Shiga toxin inh, LmPK inhibitor, RE007 growth inh, CHX counter, TbPYK inhibitor)
CCc1c(O)nc(SCC(=O)Nc2nc3ccccc3s2)n(-c2ccc(C)cc2)c1=O	Shiga toxin inh 93, CHX counter 45
COc1cc(SC)ccc1C(=O)OCC(=O)NCCNC(=O)COC(=O)c1ccc(SC)cc1OC	none (no result: FBPA Giardia inh)
Clc1ccc(CSc2ccc(-c3ccccn3)nn2)cc1	none
NC(=O)CSc1ncc(-c2ccc([N+](=O)[O-])cc2)[nH]1	none
CCOC(=O)c1c(C)n(-c2ccccc2)c2ccc(OC(=O)c3cc(OC)cc(OC)c3)cc12	none (no result: Shiga toxin inh, LmPK inhibitor, RE007 growth inh, FBPA Giardia inh, CHX counter)
COc1cc(/C=C(\C#N)c2nc3ccccc3o2)ccc1O	RE007 growth inh inconclusive, CHX counter 24
C[C@H]1CCCCO[C@@H](CN(C)S(=O)(=O)c2ccc(F)cc2)[C@@H](C)CN([C@@H](C)CO)C(=O)c2cc(NC(=O)Nc3ccc4c(c3)OCO4)ccc2O1	none (no result: Shiga toxin inh, LmPK inhibitor, FBPA Giardia inh, CHX counter)
COc1cc(NC(=O)NC(C)c2c(-n3cccc3)sc3c2CCN(C)C3)cc(OC)c1 (centres undefined)	none (no result: Shiga toxin inh, LmPK inhibitor, RE007 growth inh, FBPA Giardia inh, CHX counter)
CC(=O)c1ccc(NC(=O)NC2CCCCCCC2)cc1	Shiga toxin inh 94.8, CHX counter 38.6 (no result: FBPA Giardia inh)
COC(=O)c1sccc1S(=O)(=O)N(CC(=O)NCc1ccc(F)cc1)c1ccc(Cl)cc1	none (no result: Shiga toxin inh, LmPK inhibitor, RE007 growth inh, FBPA Giardia inh, CHX counter)
CCOC(=O)C1(Cc2ccccc2C)CCCN(Cc2cc(OC)c(O)c(OC)c2)C1 (centres undefined)	Shiga toxin inh 38, FBPA Giardia inh inconclusive, CHX counter 13
O=C(N/N=C/c1ccc(O)cc1)c1cc(C23CC4CC(CC(C4)C2)C3)[nH]n1	none
O=C(Nc1cccc(-c2cn3ccccc3n2)c1)c1cccc(Cl)c1	none
CN(C)CCNS(=O)(=O)c1ccc(N2CCc3ccccc32)c([N+](=O)[O-])c1	FBPA Giardia inh inconclusive
COc1cc(/C=C/c2nc3ccccc3c(=O)[nH]2)cc(Cl)c1O	none
CCOC(=O)c1oc2nc3c(cc2c1N)CCCC3	Shiga toxin inh 77, CHX counter 50
O=C(CCC1CCCC1)Nc1ccon1	none
ClC1=C(Cl)[C@]2(Cl)[C@@H]3[C@@H]4C[C@@H]([C@H]5O[C@@H]45)[C@@H]3[C@@]1(Cl)C2(Cl)Cl	none (no result: Shiga toxin inh, LmPK inhibitor, RE007 growth inh, FBPA Giardia inh, CHX counter)
CN(C)c1ccc(/C=N/NC(=O)CNC(=O)/C=C/c2ccccc2)cc1	Shiga toxin inh 29.7, CHX counter 29.7 (no result: FBPA Giardia inh)
CC1=CC(=C2C(=O)c3ccccc3C2=O)C=C(C)N1Cc1ccco1	Shiga toxin inh 65.7, CHX counter 37.0
COc1ccc(C(=O)NNC(=O)Cc2nc3ccccc3n2C)cc1	none (no result: Shiga toxin inh, LmPK inhibitor, FBPA Giardia inh, CHX counter)
Cc1ccsc1/C=N/NC(=O)c1ccccn1	Shiga toxin inh 47, LmPK inhibitor inconclusive, RE007 growth inh inconclusive, CHX counter 62
Cc1cc(SCc2cccc([N+](=O)[O-])c2)nc(=O)[nH]1	none (no result: FBPA Giardia inh)
CCc1ccc(NC(=O)CN2C(=O)C(c3ccc(F)cc3)=NC2(C)C)cc1	none (no result: Shiga toxin inh, LmPK inhibitor, RE007 growth inh, FBPA Giardia inh, CHX counter)
O=C(CSc1nccc(=O)[nH]1)c1ccco1	none
Cc1ccc(C)c(NC(=O)N2CCc3ccccc3C2)c1	Shiga toxin inh 78, CHX counter 42 (no result: FBPA Giardia inh)
Cc1ccc(C)c(NC(=O)Nc2csc3c2CCCC3)c1	none (no result: Shiga toxin inh, LmPK inhibitor, RE007 growth inh, FBPA Giardia inh, CHX counter)
Cn1c2ccccc2c(=O)c2cc(C#Cc3ccc(N)cc3)ccc21	Shiga toxin inh 38.6, CHX counter 40.9
Cc1ccccc1OCC(=O)Nc1ccccc1N1CCCCC1	none
COc1ccc(-c2nc(CC(=O)O)cs2)cc1	none
CCNC(=S)N/N=C/c1cc(C)n(-c2ccc(Cl)cc2)c1C	CHX counter 21
c1csc(-c2nnc(Cc3cccc4ccccc34)o2)c1	CHX counter 17
CNc1nc(-c2ccc3c(c2)CCN3C(=O)c2ccccc2F)cs1	Shiga toxin inh 95, CHX counter 54
COc1cccc(-c2cc(C(=O)N3CCCCCC3)no2)c1	Shiga toxin inh 54, CHX counter 37
O=C(OCc1cccc2ccccc12)c1ccc2c(=O)[nH]c(CN3CCOCC3)nc2c1	none
CCOc1ccc2nc(N3CCCC(C(=O)NCCCN4C(C)CCCC4C)C3)sc2c1 (centres undefined)	Shiga toxin inh 54, CHX counter 17 (no result: FBPA Giardia inh)
COc1cccc(CN(C)C(=O)c2ccc3c(=O)n4c(nc3c2)CCC4)c1OC	CHX counter 36 (no result: FBPA Giardia inh)
CCCCOC(=O)Nc1nnc(-c2ccccc2OC)s1	none
Cc1cc(NC(=O)Cn2nc(C)c([N+](=O)[O-])c2C)no1	none
CCN(CC)CCN1C(=O)c2oc3ccccc3c(=O)c2C1c1ccccc1 (centres undefined)	CHX counter 35
CN(C(=O)c1ccco1)c1nnc(-c2ccc(F)cc2)s1	Shiga toxin inh 85, CHX counter 51
COc1ccc(NC(=O)NCc2ccccn2)c(OC)c1	none
CC(=O)N1CCn2c3ccc(C)cc3c3cccc1c32	Shiga toxin inh 47, RE007 growth inh inconclusive, CHX counter 24
CCOC(=O)N/N=C/c1ccccc1-c1cc(OC)ccc1OC	none (no result: Shiga toxin inh, LmPK inhibitor, RE007 growth inh, CHX counter, TbPYK inhibitor)
Cc1c(Cl)cccc1-n1ncc(C(=O)N2CCC(C)CC2)c1C1CCN(C(=O)OC(C)(C)C)CC1	none (no result: Shiga toxin inh, LmPK inhibitor, RE007 growth inh, FBPA Giardia inh, CHX counter)
CCc1ccc(N(C(=O)c2ccco2)C(C(=O)NC2CCCC2)c2cccnc2)cc1 (centres undefined)	none
COc1ccc(/C=C/C2=CCN(C)CC2)cc1	Shiga toxin inh 63.3, CHX counter 46.3
O=C(Nc1ccc2c(c1)N(C1CCCC1)C(=O)c1ccccc1S2)c1cccc(F)c1	none (no result: Shiga toxin inh, LmPK inhibitor, RE007 growth inh, FBPA Giardia inh, CHX counter)
O=C(CCc1nnc(CCCc2ccccc2)o1)NCC(F)(F)F	Shiga toxin inh 39, CHX counter 36
Cc1ccc2c(c1)c1c(n2C)-c2[nH]ncc2CC1	Shiga toxin inh 78, RE007 growth inh 20µM, CHX counter 15
